PubChem BioAssay (NCI)
Several values for one entry are separate records, joined by “and”; a condition that tells them apart may be missing. Equal values may be shown once. Compounds without any hit were thinned out: in the full panel of roughly 83,000, 20% have a hit.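 In brief: 96-well plates, 48 h treatment, single concentration, percent growth endpoint.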 Activity calls are given as the source filed them. How the source made its calls: active means growth percent below 10; inactive means the rest.

Key:
Assay in all cases: NCI-60 one-dose screen, 48 h (100 = growth as untreated, 0 = no growth, -100 = all killed)
SN12C renal = details: 10 µM unless noted
UO-31 renal = details: 10 µM unless noted
TK-10 renal = system: TK-10 renal
ACHN renal = details: 10 µM unless noted
CAKI-1 renal = details: 10 µM unless noted
A498 renal = details: 10 µM unless noted
HL-60(TB) leukemia = details: 10 µM unless noted
CCRF-CEM leukemia = details: 10 µM unless noted
MOLT-4 leukemia = details: 10 µM unless noted
SR leukemia = details: 10 µM unless noted

Measured: growth

Cc1c(N)nc([C@H](CC(N)=O)NC[C@H](N)C(N)=O)nc1C(=O)N[C@H](C(=O)N[C@H](C)[C@@H](O)[C@H](C)C(=O)N[C@H](C(=O)NCCc1nc(-c2nc(C(=O)NCCC[S+](C)C)cs2)cs1)[C@@H](C)O)C(OC1OC(CO)C(O)C(O)C1OC1OC(CO)C(O)C(OC(N)=O)C1O)c1cnc[nH]1 (some centres undefined)
inactive: SN12C renal 52.2% [2.5 µM] | UO-31 renal 39.9% [2.5 µM] | TK-10 renal; 2.5 µM 89.5% | CAKI-1 renal 26.4% [2.5 µM] | A498 renal 84.1% [2.5 µM] | HL-60(TB) leukemia 81.8% [2.5 µM] | CCRF-CEM leukemia 51.6% [2.5 µM] | MOLT-4 leukemia 67.1% [2.5 µM]
42.4% (inactive) and -73.8% (active): TK-10 renal; 25 µM
active: ACHN renal -6.04% [2.5 µM] | SR leukemia -4.59% [2.5 µM]

C[C@]12CC[C@H](O)CC1=CC[C@@H]1[C@@H]2CC[C@]2(C)C(=O)CC[C@@H]12
active: SR leukemia -4.91%
inactive: SN12C renal 106% | UO-31 renal 80.6% | TK-10 renal; 10 µM 96.2% | ACHN renal 108% | CAKI-1 renal 87.3% | A498 renal 92% | HL-60(TB) leukemia 85% | CCRF-CEM leukemia 76.3% | MOLT-4 leukemia 89%

NCCc1ccc(OCc2ccccc2)c(OCc2ccccc2)c1
inactive: SN12C renal 86.6% | UO-31 renal 51.2% | TK-10 renal; 10 µM 107% | ACHN renal 71.1% | CAKI-1 renal 81.6% | A498 renal 79% | HL-60(TB) leukemia 51.4% | MOLT-4 leukemia 78.1%
active: SR leukemia -27.5%

COC1CC(CC2CCC(C)C(C(C)C(=O)O)O2)OC2(OC(C)(C3CCC(C)(C4OC(C5OC(O)(CO)C(C)CC5C)CC4C)O3)CC2C)C1C (centres undefined)
active: TK-10 renal; 10 µM 4.27% | CAKI-1 renal 8.78% | A498 renal -68.8% | HL-60(TB) leukemia -56% | CCRF-CEM leukemia -27.1% | MOLT-4 leukemia -36.2% | SR leukemia -28.8%
inactive: SN12C renal 17.1% | UO-31 renal 13.3% | ACHN renal 16.2%

COc1ccccc1/C=C(/C)[N+](=O)[O-]
8.42% (active) and 99.5% (inactive): CCRF-CEM leukemia
inactive: SN12C renal 32.9% and 99.3% | UO-31 renal 78.7% and 83.1% | TK-10 renal; 10 µM 75.2% and 95% | ACHN renal 71.1% and 107% | CAKI-1 renal 85.8% and 95.1% | A498 renal 99.1% and 118% | HL-60(TB) leukemia 30.7% and 92.7% | MOLT-4 leukemia 13.9% and 102% | SR leukemia 10% and 92.3%

CC1=C(CO)C2=C(C)C3(CC3)[C@@](C)(O)C(=O)C2=C1
inactive: SN12C renal 20.5% | CCRF-CEM leukemia 28.6% | MOLT-4 leukemia 16% | SR leukemia 21.4%
active: UO-31 renal -40.5% | TK-10 renal; 10 µM -23.3% | ACHN renal -16.4% | CAKI-1 renal -17% | A498 renal -66.5% | HL-60(TB) leukemia -32.9%

CCCCCCCCCCCC1CCCC(C)N1 (centres undefined)
active: HL-60(TB) leukemia -45.8% | SR leukemia -28%
inactive: SN12C renal 75.3% | UO-31 renal 29% | ACHN renal 77.8% | CAKI-1 renal 86.6% | A498 renal 95.8% | CCRF-CEM leukemia 16.5% | MOLT-4 leukemia 14.1%

CCOC(=O)C(NC(=O)C(Cc1ccc(N(CCCl)CCCl)cc1)NC(C)=O)C(C)C (centres undefined)
inactive: SN12C renal 76.2% | UO-31 renal 82.5% | TK-10 renal; 10 µM 95.5% | ACHN renal 42.7% | CAKI-1 renal 40.8% | A498 renal 107% | HL-60(TB) leukemia 44.9% | CCRF-CEM leukemia 71.7% | MOLT-4 leukemia 56.6% | SR leukemia 28.2%

CC[C@@]1(O)C[C@H](OC2CC(N(C)C)C(O)C(C)O2)c2c(O)c3c(c(O)c2[C@H]1OC1CC(N(C)C)C(O)C(C)O1)C(=O)c1cccc(O)c1C3=O (some centres undefined)
active: UO-31 renal -33.9% | TK-10 renal; 10 µM -24.9% | ACHN renal -31% | CAKI-1 renal -9.18% | A498 renal -68% | HL-60(TB) leukemia -34.3% | CCRF-CEM leukemia -37.7% | MOLT-4 leukemia -10.5% | SR leukemia -7.1%
inactive: SN12C renal 11.4%

c1ccc2c(c1)[nH]c1c2cc[n+]2cc3c(cc12)CCCC3
inactive: HL-60(TB) leukemia 13.5%

O=C(O)c1ccccc1.[Ag]
inactive: HL-60(TB) leukemia 113%

C[C@H]1CCC/C=C/[C@@H]2C[C@H](O)C[C@H]2[C@H](O)/C=C/C(=O)O1
active: UO-31 renal -22.9% | TK-10 renal; 10 µM -31.1% | ACHN renal 1.27% | CAKI-1 renal -2.67% | A498 renal -37.1% | HL-60(TB) leukemia -22.5% | CCRF-CEM leukemia 7.53% | MOLT-4 leukemia -7.93% | SR leukemia -6.07%
inactive: SN12C renal 19.8%

CC[C@@]1(O)C(=O)OCc2c1cc1n(c2=O)Cc2cc3ccccc3nc2-1
inactive: SN12C renal 13.5%
active: UO-31 renal -59.6% | TK-10 renal; 10 µM -8.5% | ACHN renal -72.6% | CAKI-1 renal -37.9% | A498 renal -77.4% | CCRF-CEM leukemia -28.1% | MOLT-4 leukemia -17.4% | SR leukemia -3.04%

COC1=C(C)C(=O)C2=C(C1=O)C(CO)N1C(C#N)C3CC4C(C1C2N1CCOC41)N3C (centres undefined)
inactive: SN12C renal 19.8%
active: TK-10 renal; 10 µM -28.8% | ACHN renal -9.01% | CAKI-1 renal -23.1% | A498 renal -67.7% | HL-60(TB) leukemia -33.9% | CCRF-CEM leukemia -37.8% | MOLT-4 leukemia -2.61% | SR leukemia -19.5%

Oc1cc[c]([Hg][Cl])cc1
inactive: SN12C renal 98.9% | UO-31 renal 100% | TK-10 renal; 10 µM 110% | ACHN renal 99% | CAKI-1 renal 110% | A498 renal 107% | HL-60(TB) leukemia 102% | CCRF-CEM leukemia 55.2% | MOLT-4 leukemia 65.2% | SR leukemia 38.2%

CC[n+]1c(-c2ccccc2)c2cc(N)ccc2c2ccc(N)cc21
inactive: UO-31 renal 63.5% | TK-10 renal; 10 µM 42% | ACHN renal 54.4% | CAKI-1 renal 81% | A498 renal 60.4% | HL-60(TB) leukemia 23.7% | CCRF-CEM leukemia 27.5% | MOLT-4 leukemia 23.7%
active: SN12C renal -16.5%

Oc1cccc2cccnc12
inactive: SN12C renal 89.6% and 103% and 99.6% | UO-31 renal 74.2% and 94.4% and 80.2% | TK-10 renal; 10 µM 113% and 98.5% and 104% | ACHN renal 83.5% and 117% and 96% | CAKI-1 renal 103% and 100% and 107% | A498 renal 137% and 99.4% and 83.7% | HL-60(TB) leukemia 98.8% and 114% and 78.2% | CCRF-CEM leukemia 48.8% and 99.2% and 96% | MOLT-4 leukemia 60.2% and 110% and 97.8% | SR leukemia 40.1% and 105% and 57.7%

Oc1ccc(Cl)cc1Sc1cc(Cl)ccc1O
inactive: HL-60(TB) leukemia 81.8%
